The panel holds about 83,000 compounds, 20% with a hit somewhere; the sample as a whole holds those more often.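 Treatment: one concentration, 48 hours, 96-well format. Scoring: percent growth, with anything below 10 considered active.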 Unmarked numbers belong to inactive results. Activity calls are given as the source filed them.

Drawing on PubChem BioAssay (NCI), this text covers growth for 24 compounds.

Common to all, as to assay: NCI-60 one-dose screen, 48 h (100 = growth as untreated, 0 = no growth, -100 = all killed)
What all share (conditions): 10 µM unless noted

Assay [1] relates to NCI-H23 lung.
Assay [2] deals with NCI-H226 lung.
The test system of assay [3] is NCI-H322M lung.
Assay [4] concerns HOP-62 NSCLC.
The test system of assay [5] is NCI-H460 lung.
The test system of assay [6] is HOP-92 NSCLC.
Assay [7] concerns NCI-H522 lung.
Assay [8] concerns A549/ATCC NSCLC.
For assay [9], the system named is 786-0 renal.
Assay [10] relates to COLO 205 colon.

In the case of `c1ccc(-c2nc(N3CCCNCC3)c3nc(-c4ccccc4)oc3n2)cc1`, the growth in [1] is 22.3%; in [2] it was 49.9%; in assay [3], 93.7%; in [4] it was 78.2%; in [5], -50.1% (active); in assay [6], 42.4%. Further, the growth was 26.4% in [7], -38.8% (active) in [8], 67% in assay [9] and -79.2% (active) in assay [10].
`CC(C)OC(=O)Nc1cc(F)ccc1F`: the growth is 92.9% in assay [1]; 90.9% in [2]; 90.8% in assay [3]; 101% in assay [4]; 106% in [5]; 99.6% in [6]. Moreover, the growth in assay [7] is 99.8%; in assay [8], 99.7%; in assay [9], 103%; in [10] it was 105%.
On to `Nc1nc(N)c2c(n1)NC(c1ccc(F)cc1)C1CCc3ccccc3C1=N2` (stereo not given), for which the growth is 51.1% in assay [1]; 53.1% in assay [2]; 67.3% in assay [3]; 74.1% in assay [4]; 26.2% in [5]; 74.1% in assay [6]. Moreover, the growth is 101% in assay [7], 58.6% in assay [8], 60.9% in assay [9] and 48.4% in [10].
Take `Cc1ncc(C(=O)Nc2ccc(CN3CCN(C)CC3)c(C(F)(F)F)c2)cc1C#Cc1c(N)ncc2ccc(C#N)cc12`: the growth in assay [1] is 35.8%; in assay [2], 19.9%; in [3], 34.4%; in assay [4], 16.5%; in assay [5] it was 43.4%; in assay [6] it was -8.03% (active). The growth in [7] was 46.9%; in [8], 34.4%; in assay [9], -51% (active); in [10], 7.77% (active).
Turning to `CC(C)[N+](C)(C)CC(O)COc1cccc2ccccc12` (stereo not given), the growth in assay [1] is 95.5%; in assay [2] it was 107%; in assay [3] it was 112%; in assay [4], 106%; in assay [5], 109%; in [6] it was 81.4%. The growth is 114% in [7], 101% in [8], 121% in assay [9] and 104% in [10].
`CCN(CC)CCSC(=O)C(O)(c1ccccc1)C1CCCC1` (stereo not given): the growth in assay [1] was 99.4%; in [2], 93.1%; in [3] it was 118%; in assay [4], 111%; in assay [5], 115%; in assay [6], 77%. Further, the growth is 86.7% in assay [7], 85.2% in [8], 169% in assay [9] and 144% in assay [10].
With `Nc1nnc(CSc2nnc3n(Cc4ccccc4)c(=O)c4c5c(sc4n23)CCCC5)s1`, the growth in [1] was 88.5%; in assay [2] it was 90.6%; in assay [3] it was 111%; in assay [4], 99.2%; in [5], 15.4%; in assay [6], 70.6%. For the same compound, the growth in assay [7] was 66.8%; in assay [8], 95.1%; in assay [9], 93.3%; in assay [10], 77.4%.
In the case of `CC(C)CCNCC(C)(C)O`, the growth in assay [1] was 101%; in [2], 111%; in assay [3], 106%; in [4] it was 95.5%; in [5], 114%; in [6] it was 96.6%. In addition, the growth in assay [7] is 98.7%; in assay [8] it was 105%; in [9], 111%; in [10], 118%.
As for `CCN(CCNc1ccc(C)c2sc3cc(Cl)ccc3c(=O)c12)CC(C)O` (stereo not given), the growth in assay [1] was 92.9%; in [2], 134%; in assay [3], 95.9%; in assay [4] it was 76%; in assay [5], 3.16% (active); in assay [6], 29.8%. In addition, the growth in [7] is 28.3%; in [8], 34.7%; in assay [9] it was 41.9%; in assay [10], -34% (active).
As for `COc1ccc(/C=C(/C2=NCCN2)n2ccc3ccccc32)cc1`, the growth in assay [1] was 100%; in [2], 81.5%; in assay [3] it was 92%; in assay [4], 97.1%; in [5], 93.1%; in assay [6], 56.7%. Besides, the growth is 85.9% in assay [7], 99.8% in assay [8], 88.8% in [9] and 83.9% in assay [10].
For the compound `CCCCN(CC)CC(CC)Nc1cc(OC)cc2cccnc12` (stereo not given), the growth in [1] is 113%; in assay [2], 107%; in [3], 110%; in assay [4] it was 110%; in [5], 110%; in assay [6], 89.4%. The growth is 118% in assay [7], 96.3% in assay [8], 107% in assay [9] and 119% in [10].
For the compound `CC1(C)CC[C@]2(C(N)=O)CC[C@]3(C)C(=CC[C@@H]4[C@@]5(C)C/C(=C/c6cccnc6)C(=O)C(C)(C)[C@@H]5CC[C@]43C)[C@@H]2C1`, the growth in assay [1] is -2.72% [100 µM] (active); in assay [2], -36.8% [100 µM] (active); in assay [3] it was -57.3% [100 µM] (active); in [4] it was -55.5% [100 µM] (active); in assay [5], -51.8% [100 µM] (active); in assay [6], -50.7% [100 µM] (active). The growth in [7] was -59.7% [100 µM] (active); in assay [8] it was -35.9% [100 µM] (active); in assay [9], -38.4% [100 µM] (active); in assay [10], -57.6% [100 µM] (active).
`Cn1cc(-c2nnc(-c3ccccc3)s2)c2cc(Br)cnc21`: the growth in assay [1] was 85%; in [2], 64%; in [3] it was 88.2%; in assay [4], 74.3%; in assay [5] it was 95.4%; in [6], 42.3%. Further, the growth is 89.5% in assay [7], 83.1% in assay [8], 99.6% in assay [9] and 104% in assay [10].
As for `COc1cc(/C=C/C(=O)/C=C/c2ccc(-n3ccnc3)cc2)ccc1O`, the growth is 60.6% in [1]; 77.9% in [2]; 94.8% in assay [3]; 97.9% in [4]; 76.4% in assay [5]; 85.2% in assay [6]. Also, the growth in assay [7] is 89.5%; in assay [8], 69.3%; in assay [9], 107%; in assay [10], 52.4%.
With `N=C(N)c1ccc(-c2ccc(-c3ccc(-c4cccs4)s3)s2)cc1F`, the growth in [1] is 93.2%; in assay [2] it was 95.7%; in assay [3] it was 26%; in assay [4] it was 100%; in [5], 13%; in assay [6] it was 94.8%. In addition, the growth was 100% in assay [7], 15.1% in [8], 99.5% in assay [9] and 101% in assay [10].
Regarding `C=CCCCCOc1ccccc1-c1cnc(OCCCCC=C)n1C`, the growth was 76% in [1]; 92.2% in assay [2]; 72% in [3]; 77.2% in assay [4]; 55.6% in assay [5]; 75.2% in assay [6]. For the same compound, the growth in assay [7] is 12.6%; in assay [8] it was 50.3%; in [9], 107%; in assay [10], 46%.
With `CC1(C)C(=O)/C(=C\c2cccnc2)C[C@]2(C)[C@H]3CC[C@@H]4[C@H]5[C@H](C(=O)/C=C/c6cccnc6)CC[C@]5(C(=O)O)CC[C@@]4(C)[C@]3(C)CC[C@@H]12`, the growth in assay [1] was -60.4% [100 µM] (active); in assay [2] it was -37.4% [100 µM] (active); in assay [3] it was -97.2% [100 µM] (active); in assay [4], -66.8% [100 µM] (active); in [5], -43.9% [100 µM] (active); in assay [6], -63.5% [100 µM] (active). For the same compound, the growth in assay [7] was -71.6% [100 µM] (active); in [8], -13.6% [100 µM] (active); in [9], -39.5% [100 µM] (active); in [10], -55.9% [100 µM] (active).
Regarding `CC1(C)CC[C@]2(C(=O)O)CC[C@]3(C)C(=CC[C@@H]4[C@@]5(C)C/C(=C/c6cccnc6)[C@H](O)C(C)(C)[C@@H]5CC[C@]43C)[C@@H]2C1`, the growth is 6.1% [100 µM] (active) in assay [1]; -23% [100 µM] (active) in assay [2]; -17% [100 µM] (active) in assay [3]; -2.51% [100 µM] (active) in [4]; -16.7% [100 µM] (active) in [5]; -21.8% [100 µM] (active) in assay [6]. The growth was -8.98% [100 µM] (active) in [7], 5.82% [100 µM] (active) in [8], 5.39% [100 µM] (active) in assay [9] and -73% [100 µM] (active) in [10].
Consider `C=CCCCCCCCCC(=O)OC(C)C`, for which the growth is 98.4% in assay [1]; 102% in assay [2]; 94% in assay [3]; 97.5% in assay [4]; 100% in assay [5]; 82.3% in [6]. In addition, the growth in [7] is 91.7%; in [8] it was 99.2%; in assay [9], 104%; in assay [10], 105%.
In the case of `O=C(COc1cccc(/C=C2\Oc3ccccc3C2=O)c1)c1ccc([N+](=O)[O-])cc1`, the growth in assay [1] was 79.9%; in assay [2] it was 85.8%; in assay [3], 115%; in assay [4] it was 103%; in assay [5], 95.7%; in assay [6] it was 78.1%. Besides, the growth in assay [7] was 57%; in assay [8], 90%; in assay [9], 102%; in assay [10] it was 107%.
Regarding `O=C1NC(=O)C(Cc2ccc(OCc3ccc(-c4cc(F)c(F)c(F)c4)cc3)cc2)S1` (stereo not given), the growth in assay [1] was 80.9%; in [2], 82.5%; in assay [3], 92.4%; in [4], 91.7%; in [5], 92%; in assay [6] it was 98.2%. The growth in assay [7] was 49.5%; in assay [8], 73.2%; in [9], 95.5%; in assay [10] it was 97.6%.
Turning to `Cn1cc(-c2nnc(-c3cn(C)c4ncccc34)s2)c2ccccc21`, the growth in assay [1] is 84.6%; in assay [2] it was 96%; in assay [3], 92.7%; in assay [4], 65.8%; in assay [5], 75.1%; in [6] it was 30.2%. Moreover, the growth in [7] is 32.1%; in assay [8] it was 57.6%; in [9] it was 78.4%; in assay [10] it was 64.1%.
In the case of `Nc1cc(C(=O)O)[nH]c(=S)n1`, the growth is 95.2% in assay [1]; 95.2% in assay [2]; 98.1% in [3]; 106% in [4]; 105% in assay [5]; 67.7% in [6]. For the same compound, the growth was 96.7% in [7], 98.5% in assay [8], 100% in assay [9] and 112% in [10].
Turning to `CO[C@H]1CC[C@@]2(C)C(=CC[C@H]3[C@@H]4C[C@H](O)C[C@@]4(C)CC[C@@H]32)C1`, the growth in assay [1] was 67.8%; in assay [2] it was 82.4%; in assay [3] it was 91.3%; in assay [4] it was 62.4%; in assay [5], 42.9%; in assay [6], 35.6%. The growth in assay [7] is 71.6%; in [8] it was 81.9%; in [9], 61.5%; in assay [10] it was 61.5%.
